Data published in the supplement of paper PMC10981050.
Where “and” joins values, the source holds several entries; their conditions need not be identical. Identical values can stand only once. Counter-ions that a name gives are not always drawn.

Legend:
Assay in all cases: cell viability relative to vehicle control; higher = less cytotoxic
Conditions in all cases: 10 µM
K562 = system: K562
Procedure, shortened: (§1)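 CRISPR-edited SRSF2 P95 mutant and isogenic wild-type clones of four leukaemia lines were screened against Selleck bioactive, kinase and epigenetic probe libraries, with identity-inconsistent compounds removed. Compounds were acoustically dispensed into 384-well plates at a single 10 µM dose, with 2000 cells in 50 µL medium per well. After 48 h, supernatant was removed and CellTiter-Glo luminescence was read. Viability was expressed as percent of the on-plate DMSO vehicle control, analysed in Genedata Screener.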

MARIMO = system: MARIMO
Procedure, shortened: as §1

MOLM14 = system: MOLM14
Procedure, shortened: as §1

OCI-AML2 = system: OCI-AML2
Procedure, shortened: as §1

Structure (SMILES) | cell viability (K562; SRSF2 genotype: SRSF2 P95H/wt) | cell viability (K562; SRSF2 genotype: SRSF2 wt/wt) | cell viability (MARIMO; SRSF2 genotype: SRSF2 P95H/wt) | cell viability (MARIMO; SRSF2 genotype: SRSF2 wt/wt) | cell viability (MOLM14; SRSF2 genotype: SRSF2 P95H/wt) | cell viability (MOLM14; SRSF2 genotype: SRSF2 wt/wt) | cell viability (OCI-AML2; SRSF2 genotype: P95H/wt) | cell viability (OCI-AML2; SRSF2 genotype: wt/wt)
O=c1[nH]c(=O)n(C2CC(O)C(CO)O2)cc1I (stereo not drawn) [Idoxuridin] | 86.7% and 92.3% | 77% | 102% | 98.3% | 80.5% | 88.1% | 83.3% | 84.3%
CCN(CCO)CCCOc1ccc2c(Nc3cc(CC(=O)Nc4cccc(F)c4)[nH]n3)ncnc2c1 [Barasertib (AZD1152-HQPA)] | 70.7% and 93.2% | 81% | 73.2% | 68.2% | 13.9% | 7.61% | 29.1% | 36.6%
O=C(CCc1ccc(O)cc1)c1c(O)cc(O)cc1O [Phloretin] | 96.9% and 94.4% | 98.1% | 93.5% | 90.2% | 91% | 95.7% | 87.5% | 87.9%
C[C@@]12C[C@@]3(O)O[C@@H](O1)[C@]1(COC(=O)c4ccccc4)[C@H]3C[C@@]12O[C@@H]1O[C@H](CO)[C@@H](O)[C@H](O)[C@H]1O [Paeoniflorin] | 100% and 109% | 102% | 101% | 101% | 107% | 111% | 112% | 97.3%
CCCC(=O)NCCc1csc(-c2ccc(Cl)cc2)n1 [Azoramide] | 86.4% and 89.4% | 98.4% | 79.9% | 83.8% | 102% | 99.5% | 71.1% | 75.5%
CNC(=O)c1cc(Oc2ccc3nc(N[C@@H]4CCCC[C@H]4O)sc3c2)ccn1 | 87.4% and 93.2% | 89.4% | 100% | 99.1% | 89.2% | 99.5% | 90% | 83.2%
CCOC(=O)c1ncn2c1CN(C)C(=O)c1cc(F)ccc1-2 [Flumazenil] | 107% and 101% | 108% | 95.9% | 107% | 106% | 101% | 94% | 103%
C[C@@H]1O[C@@H](OC[C@H]2O[C@@H](Oc3c(-c4ccc(O)c(O)c4)oc4cc(O)cc(O)c4c3=O)[C@H](O)[C@@H](O)[C@@H]2O)[C@H](O)[C@H](O)[C@H]1O [Rutin (Rutoside)] | 106% and 105% | 109% | 108% | 106% | 105% | 103% | 105% | 115%
CCCCCC(=O)O[C@]1(C(C)=O)CC[C@H]2[C@@H]3CCC4=CC(=O)CC[C@]4(C)[C@H]3CC[C@@]21C [Hydroxyprogesterone caproate] | 40.1% and 34.4% | 39.2% | 29.2% | 24.9% | 38.5% | 21% | 28.8% | 23.7%
COc1cc(OC)c(NC(=O)Nc2cc(C)on2)cc1Cl | 91.9% and 83.8% | 85.7% | 86.4% | 86.6% | 61.3% | 74.5% | 73.4% | 74.3%
C#C[C@]1(OC(C)=O)CC[C@H]2[C@@H]3CCC4=C[C@@H](OC(C)=O)CC[C@@H]4[C@H]3CC[C@@]21C [Ethynodiol diacetate] | 78.7% and 88.6% | 80.7% | 51.5% | 46.5% | 63.6% | 78.8% | 30.3% | 36.3%
Cc1c(C)c(NCC(=O)N(C)C2CCN(Cc3ccc(C(N)=O)cc3)CC2)c(C)c(C)c1N | 103% and 95.7% | 100% | 99.4% | 102% | 87.1% | 96.8% | 98.7% | 103%
O=C(O)c1ccccc1C(=O)Nc1ccc(-c2ccccc2)cc1 [Kartogenin] | 106% and 113% | 103% | 105% | 107% | 106% | 105% | 105% | 97.9%
COc1cc2c(cc1OC)-c1c(C)c3ccc(OC)c(OC)c3c[n+]1CC2 [Dehydrocorydalin] | 88.3% and 96% | 90.6% | 94% | 96% | 94.8% | 95.6% | 79.8% | 84.1%
CCOC(=O)c1ccc(NC(=O)O[C@H]2[C@H](OC(=O)Nc3ccc4c(c3)OCO4)[C@@H](OC(=O)Nc3ccc4c(c3)OCO4)[C@@H](OC)O[C@@H]2CO)cc1 | 89.5% and 99.2% | 93.3% | 103% | 106% | 100% | 101% | 99.3% | 103%
CC1=C(/C=C/C(C)=C/C=C/C(C)=C/C=C/C=C(C)/C=C/C=C(C)/C=C/C2=C(C)CCCC2(C)C)C(C)(C)CCC1 [Beta Carotene] | 100% and 103% | 92% | 93.3% | 101% | 93.8% | 98% | 98.3% | 105%
CC(=O)Oc1ccc2c(c1)Oc1cc(OC(C)=O)ccc1C21OC(=O)c2cc(C(=O)ON3C(=O)CCC3=O)ccc21.CC(=O)Oc1ccc2c(c1)Oc1cc(OC(C)=O)ccc1C21OC(=O)c2ccc(C(=O)ON3C(=O)CCC3=O)cc21 | 90.8% and 93.8% | 99.6% | 98.1% | 77.4% | 92.8% | 63.6% | 75.5% | 77.9%
COC(=O)C1=CO[C@@H](O[C@@H]2O[C@H](CO)[C@@H](O)[C@H](O)[C@H]2O)[C@@H]2C(CO)=CC[C@H]12 [Geniposide] | 98.8% and 85.3% | 87.9% | 84.1% | 100% | 94.9% | 92.3% | 99.6% | 89.8%
C=C1/C(=C\C=C2/CCC[C@]3(C)[C@@H]([C@H](C)/C=C/[C@@H](O)C4CC4)CC[C@@H]23)C[C@@H](O)C[C@@H]1O [Calcipotriene] | 75.3% and 84.2% | 79.8% | 65% | 65.3% | 66.8% | 63.6% | 79.2% | 96.1%
COc1cc(O)c2c(=O)c(O[C@@H]3O[C@H](CO)[C@@H](O)[C@H](O)[C@H]3O)c(-c3ccc(O[C@@H]4O[C@H](CO)[C@@H](O)[C@H](O)[C@H]4O)cc3)oc2c1 [Complanatuside] | 105% and 101% | 106% | 108% | 104% | 108% | 106% | 107% | 96.2%
COc1cc2nc(N3CCN(C(=O)C4COc5ccccc5O4)CC3)nc(N)c2cc1OC (stereo not drawn) [Doxazosin mesylate] | 94.7% and 100% | 95.9% | 105% | 101% | 92.2% | 105% | 92.7% | 96.5%

Structure (SMILES) | cell viability (K562; SRSF2 genotype: SRSF2 P95H/wt) | cell viability (K562; SRSF2 genotype: SRSF2 wt/wt) | cell viability (MARIMO; SRSF2 genotype: SRSF2 P95H/wt) | cell viability (MARIMO; SRSF2 genotype: SRSF2 wt/wt) | cell viability (MOLM14; SRSF2 genotype: SRSF2 P95H/wt) | cell viability (MOLM14; SRSF2 genotype: SRSF2 wt/wt) | cell viability (OCI-AML2; SRSF2 genotype: P95H/wt) | cell viability (OCI-AML2; SRSF2 genotype: wt/wt)
O=C(O)P(=O)(O)O [Foscarnet Sodium] | 106% and 108% | 107% | 101% | 108% | 101% | 109% | 112% | 95.6%
CCn1cc(NC(=S)Nc2cc(Cl)ccc2OC)c(C(N)=O)n1 | 92% and 90.5% | 89.8% | 99.1% | 99.4% | 96.9% | 95% | 95.2% | 92.5%
Cc1nc(Nc2n[nH]c3c2CN(C(=O)N[C@H](CN(C)C)c2ccccc2)C3(C)C)c2sccc2n1 | 13.2% and 22.6% | 14.3% | 5.65% | 3.34% | 0.49% | 0.42% | 0.9% | 10.7%
O=C(O)Cc1ccc(O)cc1 [4-Hydroxyphenylacetic acid] | 100% and 101% | 101% | 96.8% | 104% | 95.7% | 101% | 95.5% | 108%
NS(=O)(=O)Cc1noc2ccccc12 [Zonisamide] | 90.4% and 88.2% | 89.5% | 85% | 98% | 91.8% | 90.3% | 84.7% | 95.2%
Cc1ccc(C(=O)N(CCCN)[C@@H](c2oc3cc(Cl)ccc3c(=O)c2Cc2ccccc2)C(C)C)cc1 | 0.65% and 0.76% | 0.52% | 0.39% | 0.45% | 0.45% | 0.45% | 0.35% | 0.4%
COc1cc(C[C@@H](CO[C@@H]2O[C@H](CO)[C@@H](O)[C@H](O)[C@H]2O)[C@H](CO[C@@H]2O[C@H](CO)[C@@H](O)[C@H](O)[C@H]2O)Cc2ccc(O)c(OC)c2)ccc1O [Secoisolariciresinol diglucoside] | 96.7% and 93.6% | 98.9% | 90% | 101% | 101% | 98.5% | 96.8% | 104%
CCOC(=O)C1=C(C)NC(C)=C(C(=O)OCC)C1c1ccccc1/C=C/C(=O)OC(C)(C)C [Lacidipine (Lacipil, Motens)] | 51% and 64.8% | 53.2% | 53.8% | 40.3% | 49.7% | 39.8% | 44% | 42.9%
CS(=O)(=O)n1cc2c(n1)CN([C@H]1CO[C@H](c3cc(F)ccc3F)[C@@H](N)C1)C2 [Omarigliptin (MK-3102)] | 98.3% and 102% | 96.2% | 99.2% | 99.9% | 101% | 96.4% | 101% | 103%
CCN(CC)CCN(Cc1ccc(-c2ccc(C(F)(F)F)cc2)cc1)C(=O)Cn1c(SCc2ccc(F)cc2)nc(=O)c2c1CCC2 | 0.31% and 0.26% | 0.26% | 0.34% | 0.46% | 0.23% | 0.24% | 0.22% | 0.29%
NC(=O)Cc1cccc(C(=O)c2ccccc2)c1N [Nepafenac] | 96.5% and 95.7% | 91.7% | 93.8% | 93.8% | 95.4% | 96.5% | 87.7% | 92.4%
CC(C)C1=CC2=CC[C@@H]3[C@](C)(CCC[C@@]3(C)C(=O)O)[C@H]2CC1 [Abietic Acid] | 113% and 104% | 98.8% | 105% | 115% | 99.5% | 105% | 90.9% | 95.5%
CC(C)(C)C(=O)N1N=CC[C@H]1c1ccccc1 | 101% and 98.4% | 104% | 107% | 108% | 95.5% | 103% | 97.2% | 103%
CCCCS(=O)(=O)N[C@@H](Cc1ccc(OCCCCC2CCNCC2)cc1)C(=O)O [Tirofiban Hydrochloride] | 94.8% and 103% | 96% | 89.6% | 104% | 101% | 99.6% | 100% | 107%
Cc1cn([C@H]2O[C@@H](CO)[C@H](O)[C@H]2F)c(=O)[nH]c1=O [Clevudine (Levovir)] | 91.2% and 95.1% | 99.5% | 91.2% | 92.2% | 101% | 97.9% | 99.6% | 88.1%
COc1cc(-c2cc(-c3cccc(O)c3)cnc2N)cc(OC)c1OC | 13.5% and 28.9% | 15.6% | 78.2% | 72.5% | 81.9% | 83% | 83.5% | 83.1%
COc1nc2ccc(Br)cc2cc1[C@@H](c1ccccc1)[C@@](O)(CCN(C)C)c1cccc2ccccc12 [Bedaquiline] | 74.8% and 74.5% | 85.4% | 70.4% | 69.3% | 51.8% | 75.5% | 38.5% | 55.4%
O=C(Nc1ccccc1)Nc1ccc(-c2ccc(C(=O)[C@@H]3CCC[C@H]3C(=O)O)cc2)cc1 | 96.9% and 97.6% | 98.8% | 106% | 106% | 102% | 103% | 103% | 109%
CC1(C)C2CCC1(C)C(O)C2 (stereo not drawn) [Borneol] | 101% and 89.9% | 94.2% | 89.7% | 99.5% | 97.5% | 99.5% | 87.9% | 105%
c1ccc(-c2ccc(C(c3ccccc3)n3ccnc3)cc2)cc1 (stereo not drawn) [Bifonazole] | 82.3% and 83.9% | 79.7% | 81.4% | 87.7% | 84.5% | 94.2% | 83.9% | 82.7%
